From PubChem BioAssay
The list is not random: actives were taken first. Their share in the collection is about 7.2%.
Mot1-301 SUMO – inhibitors of SUMOylation pathway: yeast Mot1-301 growth rescue; S. cerevisiae Mot1-301 growth rescue, ATP luminescence, 38.5C; percent above DMSO median, 100 means doubled; growth rescue, % at 18.8 µM; 320,000 compounds, 1% hits; AID 2716;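 active = every valid replicate shows activation above 250% relative to neutral control wells; inactive = the rest, any valid replicate at or below 250%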
ALR inh – human ALR oxidase inhibition via reduced H2O2; P55789; purified ALR, DTT oxidation, H2O2 HRP-luminol luminescence; inhibition, % (test concentration not listed); 290,000 compounds, 3.8% hits; AID 485317;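 active = mean replicate inhibition above about 79%, with every replicate also reaching it, limit read from the data; inconclusive = only one of the two criteria met; inactive = mean below limit and not every replicate reaching it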
AHR act – activators of human aryl hydrocarbon receptor | AHR-responsive luciferase reporter cells, luminescence | 320,000 compounds, 2.5% hits | P35869 | activation, % at 5 µM; in the data active = activation above about 47%
A1 inh – inhibitors of the anti-apoptotic protein A1, read as caspase activation | MEF A1-2A-BIM cells, Caspase-Glo 3/7 luminescence, 3 h; percent of clofoctol response, vehicle zero | caspase activation, % (test concentration not listed) | 330,000 compounds, 0.066% hits;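 active = over half of replicate activation scores above 10%, or exactly half above 10 with the replicate mean above 10; inconclusive = replicate mean below 10 yet half the replicates above 10; inactive = over half of replicates below 10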
VLA-4 inh – inhibition in a human VLA-4 binding assay. AID 2557. inhibition, % (about 7 µM as worked out from the volumes in the protocol). 330,000 compounds, 0.2% hits. VLA-4 expressing cells, ligand binding flow cytometry; in the data active = inhibition above about 50%
Target sequence (P13612 whole entry, looked up): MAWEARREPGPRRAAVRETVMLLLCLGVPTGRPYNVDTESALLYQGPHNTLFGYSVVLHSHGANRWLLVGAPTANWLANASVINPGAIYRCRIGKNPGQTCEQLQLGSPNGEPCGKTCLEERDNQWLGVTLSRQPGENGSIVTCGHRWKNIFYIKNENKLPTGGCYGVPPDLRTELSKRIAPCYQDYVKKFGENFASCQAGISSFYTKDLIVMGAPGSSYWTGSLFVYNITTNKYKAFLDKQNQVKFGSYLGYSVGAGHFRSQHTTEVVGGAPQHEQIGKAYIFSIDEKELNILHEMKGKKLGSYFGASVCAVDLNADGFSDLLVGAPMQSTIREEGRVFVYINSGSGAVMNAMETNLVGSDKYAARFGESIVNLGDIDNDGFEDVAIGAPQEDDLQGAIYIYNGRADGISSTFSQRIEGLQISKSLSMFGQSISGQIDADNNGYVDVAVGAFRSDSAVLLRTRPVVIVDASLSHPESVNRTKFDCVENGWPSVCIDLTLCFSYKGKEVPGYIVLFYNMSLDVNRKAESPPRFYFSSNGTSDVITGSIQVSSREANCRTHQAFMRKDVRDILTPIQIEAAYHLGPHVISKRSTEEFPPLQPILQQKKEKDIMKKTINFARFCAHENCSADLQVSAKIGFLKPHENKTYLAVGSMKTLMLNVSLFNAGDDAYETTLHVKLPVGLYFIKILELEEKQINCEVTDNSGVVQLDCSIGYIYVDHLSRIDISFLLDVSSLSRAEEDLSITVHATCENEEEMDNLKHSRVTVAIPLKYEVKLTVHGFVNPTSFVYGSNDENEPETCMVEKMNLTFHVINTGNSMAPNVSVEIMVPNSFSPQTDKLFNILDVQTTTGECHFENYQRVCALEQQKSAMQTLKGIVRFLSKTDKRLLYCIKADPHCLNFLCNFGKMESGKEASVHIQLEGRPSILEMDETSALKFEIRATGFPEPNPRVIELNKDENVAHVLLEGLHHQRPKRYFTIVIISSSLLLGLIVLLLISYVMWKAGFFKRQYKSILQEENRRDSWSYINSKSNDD
Efflux pump inh – blocks antifungal efflux pumps in multiplex yeast assay. inhibition, % at 10 µM. AID 485275. S. cerevisiae Candida pump triplex, Nile Red efflux. 330,000 compounds, 0.44% hits;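 active = plate passing quality check with inhibition over a set limit, or well fluorescence over plate mean plus 4 SD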;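 also: Nile Red retained in pooled yeast measured as flow cytometry median fluorescence; higher means more Nile Red kept so more efflux inhibition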
AHR act cf – human AHR activation, confirmation. shares compounds with AHR act. human cells, AHR-responsive luciferase reporter, luminescence. activation, % at 9 µM. 2,300 compounds, 87% hits. AID 2845; in the data active = activation above about 49%;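 also: HepG2 hepatoma cells carrying a DRE-driven firefly luciferase reporter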
PXR act counter – counter-screen for AHR activators: human PXR activators. shares compounds with AHR act. cell-based PXR reporter, luciferase luminescence. activation, % at 11.6 µM. 2,300 compounds, 88% hits. AID 434939; in the data active = activation above about 11%;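 also: human hepatoma DPX-2 cells expressing full-length human PXR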
Each line names hits and unclear results; the compound was inactive in the other large screens (follow-up assays come after a bar, where shown).

O=C(COC(=O)/C=C/c1cccc(Cl)c1)NC1CCCC1	none
CCOc1ccc(NC(=O)c2csc3c2CCCC3)cc1	AHR act 146 | AHR act cf 110 | PXR act counter 45
O=C([C@H](Cc1ccccc1)NS(=O)(=O)c1ccc(Cl)cc1)N1CC[C@@]2(O)CCCC[C@H]2C1	none
Cn1nc(CSc2ccccc2)c(C=O)c1Cl	none (no result: ALR inh)
CCn1c(C)cc(/C=C2/NC(=O)N(CC(=O)Nc3cccc(C)c3)C2=O)c1C	none
Nc1c(N2CCCCC2)c(=O)[nH]c(=O)n1-c1ccccc1	none
CN(C)S(=O)(=O)c1cccc2c1C(=O)c1ccccc1C2=O	none
CCOc1ccccc1NC(=O)c1cnc2n(c1=O)CCS2	AHR act 88 | AHR act cf 65 | PXR act counter 55
N#C/C(=C\c1ccc(Sc2ccccc2)o1)c1nc2ccccc2[nH]1	AHR act 145.3 | AHR act cf 121.9 | PXR act counter 151.1
COCC(=O)N1CCc2ccc(NC(=O)c3ccc(C(F)(F)F)cc3)cc2C1	AHR act 103 (no result: ALR inh) | AHR act cf 73
NC(=O)c1c(NC(=O)c2ccccc2F)sc2c1CCCC2	AHR act 205 | AHR act cf 104 | PXR act counter 28
Cc1ccc(/C=N/Nc2nc3ccccc3[nH]2)s1	AHR act 109 | AHR act cf 143 | PXR act counter 30
Cc1ccc(S(=O)(=O)N2CCOCC2)cc1NC(=O)CSc1nc2ccccc2c(=O)n1Cc1ccccc1	none
COCCCNc1nc(-c2ccc(Cl)cc2)nc2ccccc12	AHR act 98 | AHR act cf 91 | PXR act counter 30
COc1cccc(-n2c(=O)n(Cc3ccccc3)c(=O)c3[nH]cnc32)c1	none
Cc1c(/C=N/NC(=O)COc2ccccc2[N+](=O)[O-])c2ccccc2n1C	AHR act 81 | AHR act cf 95 | PXR act counter 101
O=C(CSCc1ccccc1)Nc1nccs1	none
COc1ccc(CN2CCNC(=O)C2CC(=O)NCC2CCOCC2)c(F)c1 (centres undefined)	none
CNC(=O)c1ccc(NC(=O)C2CCN(S(=O)(=O)c3cccc(C(F)(F)F)c3)CC2)cc1	none
CCCCN(C)CCNC(=O)C(NC(=O)C1CCC(C)CC1)C(C)C (centres undefined)	none (no result: ALR inh)
COc1ccc(Nc2nc3ccccc3n3nnnc23)cc1	AHR act 99 | AHR act cf 103 | PXR act counter 29
O=C(O)C(Cc1ccccc1)N1C(=O)c2c(Cl)c(Cl)c(Cl)c(Cl)c2C1=O (centres undefined)	none
CC(=O)c1cccc(NC(=O)COC(=O)CCC(=O)c2ccc(F)cc2)c1	none
Cn1c(=O)n(CCc2ccccc2)c(=O)c2c1ncn2Cc1ccccc1	AHR act 81 | AHR act cf 95 | PXR act counter 28
CCOC(=O)CSc1nc2c(cnn2-c2ccc(Cl)cc2)c(=O)[nH]1	none
COCCN1Cc2c(sc(C)c2C)N(C(=O)c2ccccc2)C1	AHR act 82 | AHR act cf 84 | PXR act counter 38
O=c1c2ccccc2nc(N2CCN(c3ccccc3)CC2)n1Cc1ccccc1	none
O=C(Nc1ccc(F)cc1F)c1c(C(F)(F)F)ccnc1Oc1ccc(Cl)cc1	none
Cc1nn(-c2ccccc2)c(Cl)c1/C=N/N1CCN(c2ccccn2)CC1	AHR act 161 | AHR act cf inactive | PXR act counter 27
COc1cccc(C(=O)Nc2c(C(N)=O)oc3ccccc23)c1	AHR act 94 | AHR act cf 133 | PXR act counter 21
Cc1nc(NC(=O)CSc2nnc(-c3ccc4c(c3)OCO4)o2)c(Cl)cc1Cl	AHR act 128 | AHR act cf 105 | PXR act counter 88
COc1ccc2ncc(OC(C)=O)cc2c1	none (no result: ALR inh)
CCNc1ccc(S(=O)(=O)N(C)C)cc1NCC(=O)Nc1ccc(Br)cc1F	none (no result: ALR inh)
CCn1c(/C=C/c2c[nH]c3ccccc23)nc2ccccc2c1=O	none
Cc1ccc(Oc2ccc(C=O)cn2)cc1	none (no result: ALR inh)
Cc1nnc(Nc2ccccn2)c2ccccc12	AHR act 147.7 | AHR act cf 142.7 | PXR act counter 57.7
Cc1ccc(C(=O)N/N=C/c2ccc(-c3ccccc3[N+](=O)[O-])o2)cn1	AHR act 93 | AHR act cf 109 | PXR act counter 16
CCn1c(SC(C)C(=O)NCC2CCCO2)nc2ccccc21 (centres undefined)	none
CCOC(=O)C(C)NC(=O)c1cn(-c2ccc(OC)cc2)c(=O)c2ccccc12 (centres undefined)	none
CCc1nnc(NC(=O)CSc2nc3c(c(=O)n2C)SC(C)C3)s1 (centres undefined)	none
COc1ccc(CN(C(=O)CN2C(=O)c3ccccc3S2(=O)=O)C(C(=O)NCC2CCCO2)c2ccncc2)cc1 (centres undefined)	none
CCOc1ccc(/C=C/C(=O)c2c(O)cc(C)oc2=O)cc1	ALR inh 95, AHR act 83 | AHR act cf inactive | PXR act counter 16
CCc1cc(=O)n2[nH]c(C)c(-c3ccc(OC)cc3)c2n1	none
Cc1ccc(-c2nc(C)sc2CC(=O)Nc2cccc(C)c2C)cc1	none
CCC(=O)c1ccc(OCC(=O)N2CCN(S(=O)(=O)c3ccc(Cl)s3)CC2)cc1	none (no result: ALR inh)
O=C(C[n+]1cc(Br)cc2ccccc21)c1ccccc1	AHR act 93.4 | AHR act cf 96.3 | PXR act counter 103.3
Cn1c(SCC(=O)O)nnc1-c1ccc2ncccc2c1	none (no result: ALR inh)
Nc1c(Cl)cc(-c2csc(NC(CO)c3nc4ccccc4n3CCOCCO)n2)cc1Cl (centres undefined)	AHR act 80 | AHR act cf 90 | PXR act counter 104
CC(C)c1ccc(NC2CCCN(C(=O)c3ccco3)C2)cc1 (centres undefined)	none
Nc1cc(C(=O)O)ccc1Nc1ccccc1	none (no result: ALR inh)
N/C(=N\OC(=O)c1cc(Br)ccc1Cl)c1ccccn1	AHR act 108 | AHR act cf 61 | PXR act counter 12
CNc1nc(N)c([N+](=O)[O-])c(Nc2ccccc2OC)n1	AHR act 107 (no result: ALR inh) | AHR act cf 93 | PXR act counter 18
O=C(Cc1ccc(NC2=NC3CS(=O)(=O)CC3S2)cc1)N1CCN(c2ccc(F)cc2)CC1 (centres undefined)	none
Cc1cccc(Nc2nc(-c3ccc(F)c(C)c3)cs2)n1	AHR act 95 | AHR act cf 134 | PXR act counter 34
O=C1NC(c2ccc(Br)cc2)Nc2ccccc21 (centres undefined)	AHR act 80 | AHR act cf 62 | PXR act counter 22
Cc1ccc(S(=O)(=O)N2CCOCC2)cc1NC(=O)COC(=O)c1cc(=O)c2ccccc2o1	none
Cc1oc2c(cc(NS(=O)(=O)c3cccs3)c3ccccc32)c1C(=O)OC(C)C	AHR act 92 | AHR act cf 92 | PXR act counter 162
Cc1ccc(NC(=O)COc2ccc(Br)cc2CO)cc1S(=O)(=O)N1CCOCC1	none (no result: ALR inh)
